The structures appear in SMILES notation. This is part of a sample that, as a whole, favours compounds with a hit. Of some 79,000 tested, about 15% had one in any assay. A number with no mark means an inactive call. Active and inactive are the calls of the source. No stated cut-off is given here; in the data, active means growth inhibition above about 70%; inactive means the rest.

Test [1] can be described thus: NCI Yeast Anticancer Drug Screen. Data for the rad50 strain (AID 155).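 Further: 0% = growth of vehicle-only cultures of the same strain.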 The settings on record: S. cerevisiae rad50 strain growth inhibition, active compounds read high. A digest of the protocol: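 DNA repair mutant yeast, compound exposure, growth read-out; inhibition is taken relative to vehicle.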
Test [2] in a line: NCI Yeast Anticancer Drug Screen. Data for the mec2-1 strain (AID 157). The settings on record: S. cerevisiae mec2-1 strain, active compounds read high. A digest of the protocol: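 Growth inhibition is read against vehicle-treated controls after compound exposure of the mec2-1 yeast strain, which is defective in DNA damage repair or cell cycle control.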
The nature of test [3]: NCI Yeast Anticancer Drug Screen. Data for the sgs1 mgt1 strain (AID 161).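 Further: 0% = growth of cultures given vehicle only.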 The settings on record: S. cerevisiae sgs1 mgt1 strain, active compounds read high. A digest of the protocol:
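Growth of a repair-deficient yeast mutant was monitored after compound treatment and expressed as inhibition relative to vehicle-treated cultures.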

The nature of test [4]: NCI Yeast Anticancer Drug Screen. Data for the cln2 rad14 strain (AID 165).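 Further: 0% = growth equal to vehicle treated cultures.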 Particulars: S. cerevisiae cln2 rad14 strain, active compounds read high. In a few lines: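 Growth inhibition, relative to vehicle-treated controls, is the read-out. The test organism is a yeast strain with defined genetic alterations, cln2 rad14.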
Test [5] is described as follows: NCI Yeast Anticancer Drug Screen. Data for the bub3 strain (AID 167). The settings on record: S. cerevisiae bub3 mutant strain, active compounds read high. In a few lines: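 In this screen, a yeast mutant lacking normal mitotic checkpoint function is challenged with compound. Relative growth versus vehicle gives the inhibition value.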
Test [6] can be described thus: NCI Yeast Anticancer Drug Screen. Data for the mlh1 rad18 strain (AID 175). Particulars: S. cerevisiae mlh1 rad18 strain growth inhibition, active compounds read high. In a few lines: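 Cells of a genetically altered yeast strain, deficient in DNA damage repair, were treated with compound. Their growth was then compared with that of vehicle-treated cultures to give inhibition.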

[7] abbreviates: at 5.0 µM (retest, dose inferred, filed as 0.5).
[8] abbreviates: at 50.0 µM (retest, dose inferred, filed as 5.0).

As to `CC(C)CCOC(=O)Nc1cccc(Cl)c1`, the growth inhibition in test [1] (setting [7]) is 2%; in test [1] (setting [8]), 76% (active); in test [1] (at 50.0 µM), 62.1%; in test [2] (setting [7]), -4%; in test [2] (setting [8]) it was 11%; in test [2] (at 50.0 µM), 12.8%. Moreover, the growth inhibition in test [3] (setting [7]) is 0%; in test [3] (setting [8]), 36%; in test [3] (at 50.0 µM), 66.2%; in test [4] (setting [7]), 1%; in test [4] (setting [8]), -8%; in test [4] (at 50.0 µM), 13.2%. Also, the growth inhibition is 47% in test [5] (setting [7]); 17% in test [5] (setting [8]); -0.75% in test [5] (at 50.0 µM); 4% in test [6] (setting [7]); 33% in test [6] (setting [8]); 44% in test [6] (at 50.0 µM).
Take `CCC(C1SC(=S)NC1=O)C1SC(=S)NC1=O` (stereo not given): the growth inhibition in test [1] (setting [7]) is 3%; in test [1] (setting [8]), 13%; in test [1] (at 50.0 µM), 99.3% (active); in test [2] (setting [7]) it was -1%; in test [2] (setting [8]) it was 29%; in test [2] (at 50.0 µM) it was 99.6% (active). Moreover, the growth inhibition in test [3] (setting [7]) is 10%; in test [3] (setting [8]), 41%; in test [3] (at 50.0 µM), 99.4% (active); in test [4] (setting [7]), -9%; in test [4] (setting [8]), -2%; in test [4] (at 50.0 µM) it was 82.9% (active). Further, the growth inhibition in test [5] (setting [7]) is -4%; in test [5] (setting [8]), 6%; in test [5] (at 50.0 µM), 99.5% (active); in test [6] (setting [7]), -1%; in test [6] (setting [8]), 35%; in test [6] (at 50.0 µM), 99% (active).
For `c1ccc(N/N=C2/CCCC3/C(=N\Nc4ccccc4)CCCC23)cc1` (stereo not given), the growth inhibition in test [1] (setting [7]) is 3%; in test [1] (setting [8]) it was 99% (active); in test [1] (at 50.0 µM), 98.2% (active); in test [2] (setting [7]) it was -5%; in test [2] (setting [8]) it was 99% (active); in test [2] (at 50.0 µM), 65.5%. The growth inhibition in test [3] (setting [7]) was 13%; in test [3] (setting [8]) it was 99% (active); in test [3] (at 50.0 µM), 63.2%; in test [4] (setting [7]), -11%; in test [4] (setting [8]) it was 99% (active); in test [4] (at 50.0 µM) it was 73.8% (active). Besides, the growth inhibition in test [5] (setting [7]) is -8%; in test [5] (setting [8]), 98% (active); in test [5] (at 50.0 µM) it was 9.85%; in test [6] (setting [7]), 15%; in test [6] (setting [8]), 99% (active); in test [6] (at 50.0 µM) it was 96.1% (active).
Consider `Cc1ccc(C(Cl)(c2ccc(C)cc2)c2ccc(C)cc2)cc1`, for which the growth inhibition in test [1] (setting [7]) is 3%; in test [1] (setting [8]), 90% (active); in test [1] (at 50.0 µM), 67.5%; in test [2] (setting [7]), 39%; in test [2] (setting [8]), 93% (active); in test [2] (at 50.0 µM) it was 93.1% (active). In addition, the growth inhibition in test [3] (setting [7]) was -3%; in test [3] (setting [8]), 93% (active); in test [3] (at 50.0 µM), 97.5% (active); in test [4] (setting [7]), -2%; in test [4] (setting [8]), 90% (active); in test [4] (at 50.0 µM), 94.5% (active). The growth inhibition in test [5] (setting [7]) was 87% (active); in test [5] (setting [8]), 92% (active); in test [5] (at 50.0 µM), 97.2% (active); in test [6] (setting [7]), 11%; in test [6] (setting [8]), 91% (active); in test [6] (at 50.0 µM), 92.2% (active).
As to `CCC[n+]1ccnc2ccccc21`, the growth inhibition was 2% in test [1] (setting [7]); 2% in test [1] (setting [8]); 15.3% in test [1] (at 50.0 µM); -11% in test [2] (setting [7]); -1% in test [2] (setting [8]); 8.3% in test [2] (at 50.0 µM). Moreover, the growth inhibition in test [3] (setting [7]) was -4%; in test [3] (setting [8]), -10%; in test [3] (at 50.0 µM), 27.9%; in test [4] (setting [7]) it was 13%; in test [4] (setting [8]), 4%; in test [4] (at 50.0 µM) it was 11%. In addition, the growth inhibition was -2% in test [5] (setting [7]); -5% in test [5] (setting [8]); 19.6% in test [5] (at 50.0 µM); -4% in test [6] (setting [7]); 14% in test [6] (setting [8]); 22.9% in test [6] (at 50.0 µM).
Turning to `O=C1CSC(c2c[nH]c3ccccc23)N1c1cccc(Cl)c1` (stereo not given), the growth inhibition in test [1] (setting [7]) is 10%; in test [1] (setting [8]), 93% (active); in test [1] (at 50.0 µM) it was 85.8% (active); in test [2] (setting [7]) it was 8%; in test [2] (setting [8]), 97% (active); in test [2] (at 50.0 µM) it was 87.7% (active). Further, the growth inhibition was 16% in test [3] (setting [7]); 87% (active) in test [3] (setting [8]); 87.3% (active) in test [3] (at 50.0 µM); 6% in test [4] (setting [7]); 95% (active) in test [4] (setting [8]); 87% (active) in test [4] (at 50.0 µM). The growth inhibition was 16% in test [5] (setting [7]); 97% (active) in test [5] (setting [8]); 88.5% (active) in test [5] (at 50.0 µM); -5% in test [6] (setting [7]); 97% (active) in test [6] (setting [8]); 84.5% (active) in test [6] (at 50.0 µM).
For the molecule `CC(C)COC(=O)c1ccc(NC(=O)CCl)cc1`, the growth inhibition in test [1] (setting [7]) was 0%; in test [1] (setting [8]), 93% (active); in test [1] (at 50.0 µM) it was 62.1%; in test [2] (setting [7]), -1%; in test [2] (setting [8]) it was 94% (active); in test [2] (at 50.0 µM) it was 29.9%. Moreover, the growth inhibition is 2% in test [3] (setting [7]); 95% (active) in test [3] (setting [8]); 62.3% in test [3] (at 50.0 µM); -7% in test [4] (setting [7]); 95% (active) in test [4] (setting [8]); 16.1% in test [4] (at 50.0 µM). For the same molecule, the growth inhibition in test [5] (setting [7]) was 0%; in test [5] (setting [8]) it was 93% (active); in test [5] (at 50.0 µM), 10%; in test [6] (setting [7]), 3%; in test [6] (setting [8]), 92% (active); in test [6] (at 50.0 µM), 67.8%.
In the case of `Oc1cc2ccccc2c2c1ccc1ccccc12`, the growth inhibition is -142% in test [1] (setting [7]); 90% (active) in test [1] (setting [8]); 84.5% (active) in test [1] (at 50.0 µM); -35% in test [2] (setting [7]); 97% (active) in test [2] (setting [8]); 77.8% (active) in test [2] (at 50.0 µM). For the same molecule, the growth inhibition is -52% in test [3] (setting [7]); 95% (active) in test [3] (setting [8]); 86.7% (active) in test [3] (at 50.0 µM); -55% in test [4] (setting [7]); 95% (active) in test [4] (setting [8]); 67.8% in test [4] (at 50.0 µM). Besides, the growth inhibition in test [5] (setting [7]) was -55%; in test [5] (setting [8]) it was 94% (active); in test [5] (at 50.0 µM) it was 84% (active); in test [6] (setting [7]), -94%; in test [6] (setting [8]), 92% (active); in test [6] (at 50.0 µM), 77.3% (active).
As to `O=C(OCc1ccccc1)c1ccc(O)cc1`, the growth inhibition in test [1] (setting [7]) is 6%; in test [1] (setting [8]) it was 79% (active); in test [1] (at 50.0 µM) it was 96.8% (active); in test [2] (setting [7]), -1%; in test [2] (setting [8]), 85% (active); in test [2] (at 50.0 µM), 98.3% (active). In addition, the growth inhibition in test [3] (setting [7]) is 1%; in test [3] (setting [8]) it was 64%; in test [3] (at 50.0 µM), 98.5% (active); in test [4] (setting [7]) it was 2%; in test [4] (setting [8]) it was 39%; in test [4] (at 50.0 µM), 85.8% (active). For the same molecule, the growth inhibition in test [5] (setting [7]) was 9%; in test [5] (setting [8]) it was 91% (active); in test [5] (at 50.0 µM) it was 97.8% (active); in test [6] (setting [7]), 2%; in test [6] (setting [8]), 88% (active); in test [6] (at 50.0 µM) it was 99% (active).
As to `CC(=O)N(C(C)=O)C1=C2c3ccccc3N(S(=O)(=O)c3ccccc3)C2n2c(=O)n(-c3ccccc3)c(=O)n2C1` (stereo not given), the growth inhibition was 11% in test [1] (setting [7]); 64% in test [1] (setting [8]); 69.9% in test [1] (at 50.0 µM); -5% in test [2] (setting [7]); 46% in test [2] (setting [8]); 46.8% in test [2] (at 50.0 µM). Besides, the growth inhibition is -1% in test [3] (setting [7]); 66% in test [3] (setting [8]); 75.7% (active) in test [3] (at 50.0 µM); -26% in test [4] (setting [7]); 61% in test [4] (setting [8]); 63.7% in test [4] (at 50.0 µM). Moreover, the growth inhibition was 0% in test [5] (setting [7]); 56% in test [5] (setting [8]); 58.6% in test [5] (at 50.0 µM); -10% in test [6] (setting [7]); 35% in test [6] (setting [8]); 55.7% in test [6] (at 50.0 µM).

The values above are taken from PubChem BioAssay (NCI).
